This is an account of results in PMC4336329 (PLoS ONE, 2015).

Molecules are shown by their SMILES. In all, about 310,000 compounds went through this assay and about 14,000 (4.5%) showed an effect of 50% or more. The effect is printed as a negative number. The sample as a whole holds a higher share of strong results than the screen did.
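Also: peak tail current of the secondary pulse compared with the same well before compound.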

In this experiment the target is human ether-à-go-go-related gene (hERG) potassium channel (human, UniProt Q12809). The experiment can be described thus: primary screen, population patch clamp on CHO cells stably expressing hERG; higher = less effect of the substance.
Sequence of human ether-à-go-go-related gene (hERG) potassium channel (Q12809 whole entry, looked up): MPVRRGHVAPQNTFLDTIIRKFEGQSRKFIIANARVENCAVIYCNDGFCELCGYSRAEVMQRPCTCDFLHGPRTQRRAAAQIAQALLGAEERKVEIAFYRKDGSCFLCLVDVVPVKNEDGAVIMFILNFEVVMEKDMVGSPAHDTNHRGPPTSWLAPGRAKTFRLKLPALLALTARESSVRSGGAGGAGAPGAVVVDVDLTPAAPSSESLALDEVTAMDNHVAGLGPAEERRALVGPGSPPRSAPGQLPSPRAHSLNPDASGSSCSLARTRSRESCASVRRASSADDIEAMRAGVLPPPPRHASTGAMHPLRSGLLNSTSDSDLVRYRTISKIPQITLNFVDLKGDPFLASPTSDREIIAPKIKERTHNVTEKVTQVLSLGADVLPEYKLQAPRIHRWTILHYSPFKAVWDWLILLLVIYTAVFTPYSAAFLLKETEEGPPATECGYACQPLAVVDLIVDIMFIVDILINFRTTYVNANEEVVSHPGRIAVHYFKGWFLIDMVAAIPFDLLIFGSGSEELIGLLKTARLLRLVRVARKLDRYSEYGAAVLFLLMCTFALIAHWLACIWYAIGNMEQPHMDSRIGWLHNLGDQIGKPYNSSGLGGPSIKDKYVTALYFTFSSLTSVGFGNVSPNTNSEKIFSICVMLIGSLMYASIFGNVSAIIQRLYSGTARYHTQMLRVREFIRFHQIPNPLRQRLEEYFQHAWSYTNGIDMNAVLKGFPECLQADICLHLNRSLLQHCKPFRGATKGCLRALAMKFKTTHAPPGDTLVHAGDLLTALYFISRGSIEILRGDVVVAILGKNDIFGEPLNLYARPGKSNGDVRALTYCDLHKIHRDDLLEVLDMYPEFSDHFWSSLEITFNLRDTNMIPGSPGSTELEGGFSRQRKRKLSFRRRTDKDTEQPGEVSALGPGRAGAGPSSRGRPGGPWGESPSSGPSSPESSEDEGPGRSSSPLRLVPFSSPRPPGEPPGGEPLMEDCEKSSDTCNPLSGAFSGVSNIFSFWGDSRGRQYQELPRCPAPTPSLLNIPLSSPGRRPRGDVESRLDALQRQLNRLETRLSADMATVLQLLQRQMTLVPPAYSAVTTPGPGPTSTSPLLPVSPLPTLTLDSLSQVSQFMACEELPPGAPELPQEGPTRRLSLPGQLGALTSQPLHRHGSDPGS
With `COc1cc(CN2CCN(Cc3c[nH]c4ccccc34)CC2CCO)cc(OC)c1` (centres unmarked), the “hERG current change (%, negative = inhibition) at 10uM” value is -32.3%. With `CCC(C(=O)NCc1ccco1)n1nc(C)c2c(C)n(-c3ccc(C)cc3)nc2c1=O` (centres unmarked), the “hERG current change (%, negative = inhibition) at 10uM” value is listed as -58.9%. As for `O=C(c1ccc([N+](=O)[O-])cc1)N1CCN(c2ncccn2)CC1`, the “hERG current change (%, negative = inhibition) at 10uM” value is -77.8%. `Cc1csc(NC(=O)CSc2nncn2C)n1`: the “hERG current change (%, negative = inhibition) at 10uM” value was found to be 19%. For the molecule `CC(=O)c1cccc(NC(=S)NC(=O)c2ccc(C)cc2)c1`, the “hERG current change (%, negative = inhibition) at 10uM” value was 22.4%. On to `CC1SC2(CN3CCC2CC3)NC1=O` (centres unmarked), for which the “hERG current change (%, negative = inhibition) at 10uM” value was 18%.

As to `CCO[C@@H]1OC(C(=O)N2CCN(C)CC2)=C[C@H](c2ccc(C(F)(F)F)cc2)[C@H]1CCCO`, the “hERG current change (%, negative = inhibition) at 10uM” value is -1.51%.

With `C=CCN1C(=O)C(CC(=O)O)SC1=Nc1c(C)n(C)n(-c2ccccc2)c1=O` (centres unmarked), the “hERG current change (%, negative = inhibition) at 10uM” value was 1.73%.

With `COc1ccc(NC(=O)c2cn(-c3ccccc3)nc2SC)cc1`, the “hERG current change (%, negative = inhibition) at 10uM” value is on record as -8.55%.

Regarding `O=c1c2ccccc2c(=O)n(Cc2ccccc2)n1Cc1ccccc1`, the “hERG current change (%, negative = inhibition) at 10uM” value came out at 16.8%. On to `O=C(NCCSc1ccccc1)c1ccc(CN2CCOCC2)cc1`, for which the “hERG current change (%, negative = inhibition) at 10uM” value is listed as -10.3%. For `Cc1ccc(NC(=O)CCN2C(=O)C3C4CCC(C4)C3C2=O)cc1[N+](=O)[O-]` (centres unmarked), the “hERG current change (%, negative = inhibition) at 10uM” value amounted to -0.749%. In the case of `Cc1noc(C)c1S(=O)(=O)N1CCN(c2ccccc2)CC1` it was -5.33%. As for `CCOC(=O)c1c(NC(C)=O)sc2c(OCCN(CC)CC)c(Br)ccc12`, the “hERG current change (%, negative = inhibition) at 10uM” value is -54.8%. As to `Cn1c(CN2CCN(C(=O)c3ccc(F)cc3)CC2)nc2cc([N+](=O)[O-])ccc21`, the “hERG current change (%, negative = inhibition) at 10uM” value is recorded as -67.5%.

On to `CCOC(=O)C1CCN(C(=O)CCNC(=O)c2cc(OC)c(OC)c(OC)c2)CC1`, for which the “hERG current change (%, negative = inhibition) at 10uM” value was 10.9%. Take `FC(F)(F)c1cccc(-c2nnc(-c3ccccc3)c(N3CCOCC3)n2)c1`: the “hERG current change (%, negative = inhibition) at 10uM” value is recorded as -19.7%.

For `CCc1ccc(Nc2n[n+](-c3ccccc3)c(-c3c(Cl)cccc3Cl)s2)cc1.[Cl-]`, the “hERG current change (%, negative = inhibition) at 10uM” value is -27.5%. With `Cc1ccc(SCC(=O)Nc2ccc(N3CCN(c4ccccc4)CC3)c(F)c2)cc1`, the “hERG current change (%, negative = inhibition) at 10uM” value was found to be 10.3%.

For the molecule `O=C(Nc1ccccc1N1CCCC1)c1ccc2c(c1)OCO2`, the “hERG current change (%, negative = inhibition) at 10uM” value was -3.23%. For `COc1ccc(CN2CCN(Cc3ccccc3F)CC2)cc1OC.O=C(O)C(=O)O`, the “hERG current change (%, negative = inhibition) at 10uM” value stood at -22.6%. For the molecule `CCOC(=O)c1sc2nc(C)nc(NCc3ccc(F)cc3)c2c1C`, the “hERG current change (%, negative = inhibition) at 10uM” value is listed as 17.2%. To `CN(Cc1ccccc1)c1nc2c(c(=O)[nH]c(=O)n2C)n1CCCc1ccccc1` belongs -51.8%; to `Cc1cc(OCCOCCNC(C)C)cc(C)c1Cl.O=C(O)C(=O)O`, -47.3%; to `O=S(=O)(c1cccc(F)c1)N1CCCN(c2ccc(C(F)(F)F)cn2)CC1`, -27.3%. `O=C(N/N=C/c1ccccn1)c1cc(Br)ccc1O`: the “hERG current change (%, negative = inhibition) at 10uM” value is on record as -54.9%. As for `COc1cccc(CNC(=O)C2CCN(S(=O)(=O)c3ccc(-n4cnnn4)cc3)CC2)c1`, the “hERG current change (%, negative = inhibition) at 10uM” value is -57.3%. `O=C(Nc1nc2ccc(F)cc2s1)C1CC(=O)N(c2ccc3c(c2)OCCO3)C1` (centres unmarked): the “hERG current change (%, negative = inhibition) at 10uM” value is listed as -8.48%. Take `CCN(CC)CCNC(=O)c1cn(CC)c2ccc(S(=O)(=O)N3CCOCC3)cc2c1=O`: the “hERG current change (%, negative = inhibition) at 10uM” value is 14.6%. On to `CC(OC(=O)C1=COCCO1)C(=O)NC1CCCCC1C` (centres unmarked), for which the “hERG current change (%, negative = inhibition) at 10uM” value is 12.7%. `COc1ccc(CSc2nncn2N)cc1Br`: the “hERG current change (%, negative = inhibition) at 10uM” value was 4.98%. As to `Cc1ccc(C(=O)COC(=O)CNC(=O)C(c2ccccc2)c2ccccc2)cc1[N+](=O)[O-]`, the “hERG current change (%, negative = inhibition) at 10uM” value is on record as 4.33%. Consider `CCN(CC(=O)Nc1cc(Cl)ccc1C)C(=O)CCc1nc2ccccc2c(=O)[nH]1`, for which the “hERG current change (%, negative = inhibition) at 10uM” value is on record as -67.3%. Consider `Cc1ccc(-c2nnc(N3CCC(C)CC3)c3ccccc23)cc1`, for which the “hERG current change (%, negative = inhibition) at 10uM” value is given as 3.1%. For the molecule `C#CC[N+](C)(C)CCCCCCCCCC.[Br-]`, the “hERG current change (%, negative = inhibition) at 10uM” value is given as -38.4%. To `CN(C)CCCN(C(=O)c1cc(-c2cccs2)nc2ccccc12)c1nc2c(F)cccc2s1.Cl` belongs -48.8%; to `Cc1cc(C)c2sc(N(CCCN(C)C)C(=O)c3ccc(S(=O)(=O)N4CCc5ccccc5C4)cc3)nc2c1.Cl`, 4.44%; to `CC(=O)Nc1ccc(NC(=O)C(C)Sc2nc3ccccc3c(=O)n2CC2CCCO2)cc1` (centres unmarked), 7.41%. For the molecule `O=C(CNCC1(N2CCOCC2)CCCCC1)Nc1ccc(Cl)cc1`, the “hERG current change (%, negative = inhibition) at 10uM” value was -78.8%. As for `COc1ccc(N2CC(O)(c3ccc(C)cc3)[N+]3=C2CCCC3)cc1.[Br-]` (centres unmarked), the “hERG current change (%, negative = inhibition) at 10uM” value is given as -38.9%. On to `CC(C)(C)OC(=O)N1CCC[C@H]1c1nnc(SCc2c(F)cccc2Cl)o1`, for which the “hERG current change (%, negative = inhibition) at 10uM” value was 2.16%. On to `O=c1[nH][nH]c(-c2ccccc2)c1C=Nc1ccc(Cl)cc1`, for which the “hERG current change (%, negative = inhibition) at 10uM” value is given as -23%.

In the case of `Cc1cc([N+](=O)[O-])nn1CC(=O)Nc1c(C)n(C)n(-c2ccccc2)c1=O`, the “hERG current change (%, negative = inhibition) at 10uM” value turned out to be 18.4%. To `Cc1ccc(Nc2nc(Oc3ccc(OCc4ccccc4)nn3)nc(N3CCOCC3)n2)cc1` belongs 3.53%.
